# Experimental data reported in PubChem BioAssay AID1159580 (chemical genetic matrix, 2015).
# “And” between values parts separate entries of the source, which are not always exact repeats. Equal entries are not always repeated. Out of some 5,500 compounds screened, about 2,000 (36%) were called active. Inconclusive results (about 18%) are left out. This is one part of the list. Values without a mark were called inactive. Cut-off read from the data, not from the text of the source: active = normalized growth mostly below about 0.91 (no sharp cut-off); inconclusive = no clear call, values can overlap the other calls; inactive = mostly above about 0.92.
# Experiment: chemical genetic growth profiling, strain panel (AID 1159580);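 note: tested at 20 µM; growth read once vehicle control cultures reached saturation at 30 °C; 1 = growth at the plate median or of vehicle wells; lower values mean less growth of the strain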
# Details: growth OD
structure (smiles),measurement,setting,value
CN(C)CCN(Cc1cccs1)c1ccccn1,normalized growth,"S. cerevisiae deletion strains, locus YJR066W, strain TOR1, active compounds read low",0.82 (active)
same,normalized growth,"S. cerevisiae deletion strains, locus YJR075W, strain HOC1, active compounds read low",0.98 and 1.01
same,normalized growth,"S. cerevisiae deletion strains, locus YKL009W, strain mrt4, active compounds read low",1.02
same,normalized growth,"S. cerevisiae deletion strains, locus YKL068W, active compounds read low",1.01
same,normalized growth,"S. cerevisiae deletion strains, locus YKL085W, strain MDH1 (second series), active compounds read low",0.997
same,normalized growth,"S. cerevisiae deletion strains, locus YKL085W, strain MDH1, active compounds read low",0.997
same,normalized growth,"S. cerevisiae deletion strains, locus YKL160W, strain elf1, active compounds read low",1.01
same,normalized growth,"S. cerevisiae deletion strains, locus YKL190W, strain CNB1, active compounds read low",0.985
same,normalized growth,"S. cerevisiae deletion strains, locus YKR001C, strain vps1, active compounds read low",0.986
same,normalized growth,"S. cerevisiae deletion strains, locus YKR026C, strain gcn3, active compounds read low",1.01
same,normalized growth,"S. cerevisiae deletion strains, locus YKR091W, strain srl3, active compounds read low",1
same,normalized growth,"S. cerevisiae deletion strains, locus YLL001W, strain dnm1, active compounds read low",1.01
same,normalized growth,"S. cerevisiae deletion strains, locus YLL026W, active compounds read low",1
same,normalized growth,"S. cerevisiae deletion strains, locus YLL041C, strain sdh2, active compounds read low",1.01
same,normalized growth,"S. cerevisiae deletion strains, locus YLR027C, strain aat2, active compounds read low",1.01
same,normalized growth,"S. cerevisiae deletion strains, locus YLR039C, strain RIC1, active compounds read low",1.03
same,normalized growth,"S. cerevisiae deletion strains, locus YLR058C, strain SHM2, active compounds read low",1.02
same,normalized growth,"S. cerevisiae deletion strains, locus YLR102C, strain apc9, active compounds read low",1.01
same,normalized growth,"S. cerevisiae deletion strains, locus YLR113W, strain HOG1, active compounds read low",0.995
same,normalized growth,"S. cerevisiae deletion strains, locus YLR221C, strain rsa3, active compounds read low",1.01
same,normalized growth,"S. cerevisiae deletion strains, locus YLR258W, strain gsy2, active compounds read low",1.01
same,normalized growth,"S. cerevisiae deletion strains, locus YLR262C, strain YPT6 (second series), active compounds read low",1.01
same,normalized growth,"S. cerevisiae deletion strains, locus YLR262C, strain YPT6, active compounds read low",1.11
same,normalized growth,"S. cerevisiae deletion strains, locus YLR268W, strain sec22, active compounds read low",1.01
same,normalized growth,"S. cerevisiae deletion strains, locus YLR320W, strain mms22, active compounds read low",1.04
same,normalized growth,"S. cerevisiae deletion strains, locus YLR330W, strain CHS5, active compounds read low",1
same,normalized growth,"S. cerevisiae deletion strains, locus YLR342W, strain FKS1 (second series), active compounds read low",1.04
same,normalized growth,"S. cerevisiae deletion strains, locus YLR342W, strain FKS1, active compounds read low",1.01
same,normalized growth,"S. cerevisiae deletion strains, locus YLR357W, strain rsc2, active compounds read low",1.03
same,normalized growth,"S. cerevisiae deletion strains, locus YLR370C, strain arc18, active compounds read low",1.02
same,normalized growth,"S. cerevisiae deletion strains, locus YLR371W, strain rom2, active compounds read low",1.01
same,normalized growth,"S. cerevisiae deletion strains, locus YLR384C, strain iki3, active compounds read low",1.01
same,normalized growth,"S. cerevisiae deletion strains, locus YLR418C, strain cdc73, active compounds read low",1.02
same,normalized growth,"S. cerevisiae deletion strains, locus YML016C, strain PPZ1, active compounds read low",1.01
same,normalized growth,"S. cerevisiae deletion strains, locus YML032C, strain rad52, active compounds read low",0.988
same,normalized growth,"S. cerevisiae deletion strains, locus YML120C, strain ndi1, active compounds read low",1.01
same,normalized growth,"S. cerevisiae deletion strains, locus YML124C, strain tub3, active compounds read low",1.01
same,normalized growth,"S. cerevisiae deletion strains, locus YMR058W, strain fet3, active compounds read low",1.01
same,normalized growth,"S. cerevisiae deletion strains, locus YMR078C, strain ctf18, active compounds read low",1.02
same,normalized growth,"S. cerevisiae deletion strains, locus YMR125W, strain sto1, active compounds read low",1.01
same,normalized growth,"S. cerevisiae deletion strains, locus YMR129W, active compounds read low",1.01
same,normalized growth,"S. cerevisiae deletion strains, locus YMR205C, strain PFK2, active compounds read low",1.02
same,normalized growth,"S. cerevisiae deletion strains, locus YMR223W, strain ubp8, active compounds read low",1.05
same,normalized growth,"S. cerevisiae deletion strains, locus YMR231W, strain pep5, active compounds read low",1.01
same,normalized growth,"S. cerevisiae deletion strains, locus YMR307W, strain GAS1, active compounds read low",1.02
same,normalized growth,"S. cerevisiae deletion strains, locus YNL067W, strain RPL9B, active compounds read low",0.997
same,normalized growth,"S. cerevisiae deletion strains, locus YNL071W, strain lat1, active compounds read low",1
same,normalized growth,"S. cerevisiae deletion strains, locus YNL128W, strain TEP1, active compounds read low",1.02
same,normalized growth,"S. cerevisiae deletion strains, locus YNL153C, strain GIM3, active compounds read low",0.989 and 1.02
same,normalized growth,"S. cerevisiae deletion strains, locus YNL175C, strain NOP13, active compounds read low",1.02
same,normalized growth,"S. cerevisiae deletion strains, locus YNL183C, strain NPR1, active compounds read low",0.886
same,normalized growth,"S. cerevisiae deletion strains, locus YNL197C, strain WHI3, active compounds read low",0.992
same,normalized growth,"S. cerevisiae deletion strains, locus YNL209W, strain ssb2, active compounds read low",1
same,normalized growth,"S. cerevisiae deletion strains, locus YNL224C, strain SQS1, active compounds read low",1.01
same,normalized growth,"S. cerevisiae deletion strains, locus YNL233W, strain BNI4, active compounds read low",0.986
same,normalized growth,"S. cerevisiae deletion strains, locus YNL248C, strain rpa49, active compounds read low",1.02
same,normalized growth,"S. cerevisiae deletion strains, locus YNL250W, strain rad50, active compounds read low",1.02
same,normalized growth,"S. cerevisiae deletion strains, locus YNL271C, strain bni1, active compounds read low",1.01
same,normalized growth,"S. cerevisiae deletion strains, locus YNL298W, strain CLA4, active compounds read low",1.01
same,normalized growth,"S. cerevisiae deletion strains, locus YNL307C, strain MCK1, active compounds read low",1.02
same,normalized growth,"S. cerevisiae deletion strains, locus YNL322C, strain KRE1 (second series), active compounds read low",1.01
same,normalized growth,"S. cerevisiae deletion strains, locus YNL322C, strain KRE1, active compounds read low",0.991
same,normalized growth,"S. cerevisiae deletion strains, locus YNR049C, strain mso1, active compounds read low",1.02
same,normalized growth,"S. cerevisiae deletion strains, locus YNR052C, strain pop2, active compounds read low",1.01
same,normalized growth,"S. cerevisiae deletion strains, locus YOL006C, strain TOP1, active compounds read low",0.902
same,normalized growth,"S. cerevisiae deletion strains, locus YOL012C, strain htz1",0.737
same,normalized growth,"S. cerevisiae deletion strains, locus YOL147C, strain pex11, active compounds read low",1.02
same,normalized growth,"S. cerevisiae deletion strains, locus YOR001W, strain rrp6, active compounds read low",1
same,normalized growth,"S. cerevisiae deletion strains, locus YOR061W, strain CKA2, active compounds read low",1.01
same,normalized growth,"S. cerevisiae deletion strains, locus YOR069W, strain VPS5, active compounds read low",1.01
same,normalized growth,"S. cerevisiae deletion strains, locus YOR070C, strain gyp1, active compounds read low",1.01
same,normalized growth,"S. cerevisiae deletion strains, locus YOR080W, strain dia2, active compounds read low",1
same,normalized growth,"S. cerevisiae deletion strains, locus YOR083W, strain WHI5 (second series), active compounds read low",1.01
same,normalized growth,"S. cerevisiae deletion strains, locus YOR083W, strain WHI5, active compounds read low",1.01
same,normalized growth,"S. cerevisiae deletion strains, locus YOR106W, strain vam3, active compounds read low",0.998
same,normalized growth,"S. cerevisiae deletion strains, locus YOR136W, strain idh2, active compounds read low",1.01
same,normalized growth,"S. cerevisiae deletion strains, locus YOR144C, strain elg1, active compounds read low",1.01
same,normalized growth,"S. cerevisiae deletion strains, locus YOR184W, strain ser1, active compounds read low",1.01
same,normalized growth,"S. cerevisiae deletion strains, locus YOR231W, strain MKK1, active compounds read low",0.88
same,normalized growth,"S. cerevisiae deletion strains, locus YOR265W, strain rbl2, active compounds read low",1.01
same,normalized growth,"S. cerevisiae deletion strains, locus YOR270C, strain vph1, active compounds read low",1
same,normalized growth,"S. cerevisiae deletion strains, locus YOR290C, strain snf2, active compounds read low",1.01
same,normalized growth,"S. cerevisiae deletion strains, locus YOR316C, strain cot1, active compounds read low",1.01
same,normalized growth,"S. cerevisiae deletion strains, locus YPL051W, strain arl3, active compounds read low",1.01
same,normalized growth,"S. cerevisiae deletion strains, locus YPL055C, strain LGE1, active compounds read low",0.929
same,normalized growth,"S. cerevisiae deletion strains, locus YPL078C, strain atp4, active compounds read low",1
same,normalized growth,"S. cerevisiae deletion strains, locus YPL106C, strain sse1, active compounds read low",1
same,normalized growth,"S. cerevisiae deletion strains, locus YPL240C, strain hsp82, active compounds read low",1.01
same,normalized growth,"S. cerevisiae deletion strains, locus YPL256C, strain CLN2, active compounds read low",0.98
same,normalized growth,"S. cerevisiae deletion strains, locus YPR119W, strain clb2, active compounds read low",1.01
same,normalized growth,"S. cerevisiae deletion strains, locus YPR141C, strain kar3, active compounds read low",1
same,normalized growth,"S. cerevisiae deletion strains, locus YPR163C, strain tif3, active compounds read low",1.01
same,normalized growth,"S. cerevisiae deletion strains, locus YPR167C, strain met16, active compounds read low",1.01
same,normalized growth,"S. cerevisiae deletion strains, strain wtn01, active compounds read low",1.01
same,normalized growth,"S. cerevisiae strains, strain wild type, active compounds read low",1
